Experimental data published in PubChem BioAssay (Tox21).
Results filed as inconclusive are left out. Activity calls are given as the source filed them. Calls come from the whole dose curve.

Each compound was assayed against 5-hydroxytryptamine receptor 2A (Homo sapiens) (UniProt P28223) (assay: 5-hydroxytryptamine receptor 2A (HTR2A) small molecule agonists, cell-based qHTS assay (AID 1963587; note: nearly all actives have a fitted effect of over 30% in size)). Settings: HTR2A-CHO cells, calcium flux fluorescence, agonist mode; series mostly up to 76.8 µM; activation: at the top concentration.
From the text: National Center for Advancing Translational Sciences [NCATS]
Division of Preclinical Innovation [DPI]
U.S. Environmental Protection Agency [EPA]
National Institutes of Environmental Health Sciences [NIEHS]
National Toxicology Program [NTP]
U.S. Food and Drug Administration [FDA]
The HTR2A receptor is a subtype of the 5-HT2 receptor that belongs to the serotonin receptor family and is a G protein-coupled receptor (GPCR). The HTR2A-CHO cell line stably expressing human 5-hydroxytryptamine receptor 2A (HTR2A) can be used for screening agonists of interactions between 5-HT2 and its ligands. The HTR2A-CHO calcium flux assay is a homogeneous fluorescence-based assay for detecting the intracellular calcium level using FDSS kinetic plate reader system.
HTR2A-CHO cells were dispensed at 2000 cells/3uL/well in 1536-well black-clear bottom plates using a Multidrop Dispenser. After the assay plates were incubated at a 37 C/5% CO2 incubator for 18 h, 3 uL of Dye Loading Buffer was transferred to the assay plate by a Flying Reagent Dispenser. The assay plates were incubated at 37 C for 1h. For agonist mode, 23 nL of compounds dissolved in DMSO, positive controls or DMSO only was transferred to the assay plate by a pin tool. The fluorescence intensity in the plates was measured using FDSS 7000EX kinetic plate reader for 2 min at 1 sec intervals.
% is set by controls: 0 for no effect and ±100 for the full control effect; potency is the fitted concentration of half-maximal effect.

Chain of 5-hydroxytryptamine receptor 2A (Homo sapiens) (P28223 whole entry, looked up): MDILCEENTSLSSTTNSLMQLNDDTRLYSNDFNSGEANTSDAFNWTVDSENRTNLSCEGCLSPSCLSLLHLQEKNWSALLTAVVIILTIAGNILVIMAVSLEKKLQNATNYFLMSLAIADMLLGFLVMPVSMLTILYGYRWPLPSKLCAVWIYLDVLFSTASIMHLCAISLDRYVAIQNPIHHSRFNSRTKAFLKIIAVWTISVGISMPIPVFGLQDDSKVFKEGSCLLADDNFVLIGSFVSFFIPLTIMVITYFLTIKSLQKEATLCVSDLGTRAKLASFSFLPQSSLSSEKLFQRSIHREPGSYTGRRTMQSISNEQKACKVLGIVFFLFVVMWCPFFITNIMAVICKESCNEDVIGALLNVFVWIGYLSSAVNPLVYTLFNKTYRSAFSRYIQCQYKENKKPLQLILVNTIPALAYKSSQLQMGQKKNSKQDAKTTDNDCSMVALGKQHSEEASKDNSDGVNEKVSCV

| Structure (SMILES) | activation | Potency |
| --- | --- | --- |
| CCNC(=O)/C=C/c1cccc(Br)c1 | -9.87% [at 35.6 µM] (inactive) |  |
| CCOc1ccc(C(=O)OCCN(CC)CC)cc1 | -2.14% [at 35.6 µM] (inactive) |  |
| c1ccc(-c2ccccn2)nc1 | -0.716% (inactive) |  |
| Nc1ccc(O)c([N+](=O)[O-])c1 | -0.686% (inactive) |  |
| c1ccccc1 | 2.02% (inactive) |  |
| c1ccc2c(c1)CCCC2C1=NCCN1 (stereo not given) | 4.48% [at 35.6 µM] (inactive) |  |
| CCOC(=O)C1=NN(c2ccccc2)C(=O)C1 | -5.62% (inactive) |  |
| CC(=O)OCC(=O)[C@@]1(O)[C@H](C)C[C@H]2[C@@H]3CCC4=CC(=O)C=C[C@]4(C)[C@@]3(F)[C@@H](O)C[C@@]21C | 13% [at 35.6 µM] (inactive) |  |
| Cc1coc2ccccc2c1=O | 0.173% [at 35.6 µM] (inactive) |  |
| CCC(C)C(C)=O (stereo not given) | 4.49% (inactive) |  |
| CCCCNC(=O)NCCCC | -1.01% (inactive) |  |
| O=S(=O)(O)c1ccc(Nc2nc(Nc3ccc(/C=C/c4ccc(Nc5nc(Nc6ccc(S(=O)(=O)O)cc6)nc(N(CCO)CCO)n5)cc4S(=O)(=O)O)c(S(=O)(=O)O)c3)nc(N(CCO)CCO)n2)cc1 | -0.442% [at 35.6 µM] (inactive) |  |
| CCN(C)C(=O)Oc1cccc([C@H](C)N(C)C)c1 | 1.96% [at 35.6 µM] (inactive) |  |
| Oc1cc2c(cc1O)[C@H]1c3ccc(O)c(O)c3OC[C@@]1(O)C2 | -4.99% (inactive) |  |
| OC(CCN1CCCCC1)(c1ccccc1)C1CC2C=CC1C2 (stereo not given) | 2.04% [at 35.6 µM] (inactive) |  |
| CC1(C)[C@@H](OC(=O)CCC(=O)O)CC[C@]2(C)[C@H]3C(=O)C=C4[C@@H]5C[C@@](C)(C(=O)O)CC[C@]5(C)CC[C@@]4(C)[C@]3(C)CC[C@@H]12 | 0.596% [at 35.6 µM] (inactive) |  |
| O=C(c1ccccc1)c1ccc(O)cc1O | -5.85% (inactive) |  |
| CC(=O)c1ccccc1[N+](=O)[O-] | 0.177% (inactive) |  |
| Oc1ccccc1F | -6.9% (inactive) |  |
| O=[N+]([O-])c1ccc(Nc2ccc(Nc3ccccc3)c(S(=O)(=O)O)c2)c([N+](=O)[O-])c1 | -5.3% (inactive) |  |

| Structure (SMILES) | activation | Potency |
| --- | --- | --- |
| COC(=O)[C@@H](N)Cc1ccc(O)c(O)c1 | 0.958% [at 35.6 µM] (inactive) |  |
| CC(C)c1ccc(O)c(C(C)C)c1 |  | 54.9 µM (active) |
| O=C(c1ccccc1)C1CCCCC1 | 1.24% (inactive) |  |
| CC1(C)[C@@H](O)CC[C@]2(C)[C@H]3C(=O)C=C4[C@@H]5C[C@@](C)(C(=O)O)CC[C@]5(C)CC[C@@]4(C)[C@]3(C)CC[C@@H]12 |  | 48.4 µM (active) |
| CC(C)(c1ccccc1)c1ccccc1 | 5.37% (inactive) |  |
| O=C(O)c1ccccc1C(=O)OCc1ccccc1 | 0.0623% (inactive) |  |
| O[C@@H](c1cc(C(F)(F)F)nc2c(C(F)(F)F)cccc12)[C@H]1CCCCN1 |  | 10.7 µM (active) |
| COC(=O)c1cc(Cl)ccc1[N+](=O)[O-] | -4.56% (inactive) |  |
| CC(COc1ccc(C(C)(C)C)cc1)OS(=O)OCCCl (stereo not given) | -0.689% (inactive) |  |
| C=CC(=O)OCCC#N | -0.168% (inactive) |  |
| CCC(C)OC(=O)N1CCCCC1CCO (stereo not given) | -1.12% (inactive) |  |
| COc1ccc(S(=O)(=O)Nc2nnc(CC(C)C)s2)cc1 | -14.3% [at 35.6 µM] (inactive) |  |
| CCCCCCC(=O)c1ccccc1 | 2.22% (inactive) |  |
| CC1(C)CCC[C@]2(C)[C@H]3CCO[C@]3(C)CC[C@@H]12 | -0.173% (inactive) |  |
| CCn1nc(C)c2c1C(=O)NCC(c1ccc(O)cc1)=N2 | -0.0508% (inactive) |  |
| CC1(CN2CCC(n3c(=O)[nH]c4ccccc43)CC2)OCc2ccccc2-n2cccc21 (stereo not given) | -0.317% [at 35.6 µM] (inactive) |  |
| O=C(Nc1cccc([N+](=O)[O-])c1)c1cc2ccccc2cc1O | 4.58% (inactive) |  |
| CCCCC=O | 0.229% (inactive) |  |
| COC(=O)[C@]1(C)CCC[C@@]2(C)[C@H]1CC=C1C=C(C(C)C)CC[C@@H]12 | 4.75% (inactive) |  |
| Cn1c(N)nc2nc[nH]c2c1=O | -1.59% (inactive) |  |
